Laboratory results from the supplement of paper PMC10681739.

Assays:
ETS1 [1] = target: T1, ETS1 (UniProt P14921); assay: ETS1 binding intensity (PBM fluorescence), ETS1 alone (arbitrary fluorescence units); higher = stronger binding; conditions: ETS1 concentration 1 nM; RUNX1 concentration 0 nM
T1 sequence: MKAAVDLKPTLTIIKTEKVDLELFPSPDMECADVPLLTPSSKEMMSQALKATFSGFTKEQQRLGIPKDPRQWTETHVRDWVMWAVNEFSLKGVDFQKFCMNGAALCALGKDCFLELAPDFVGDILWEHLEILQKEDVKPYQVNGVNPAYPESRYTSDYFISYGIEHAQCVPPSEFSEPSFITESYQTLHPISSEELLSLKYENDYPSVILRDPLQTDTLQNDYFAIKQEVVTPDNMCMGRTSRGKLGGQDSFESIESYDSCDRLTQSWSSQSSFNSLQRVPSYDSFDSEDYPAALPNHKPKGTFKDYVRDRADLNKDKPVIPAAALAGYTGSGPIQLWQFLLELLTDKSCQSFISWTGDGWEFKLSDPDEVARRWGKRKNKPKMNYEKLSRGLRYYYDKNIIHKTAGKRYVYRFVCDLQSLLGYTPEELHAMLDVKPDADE

RUNX1 [2] = target: RUNX1 (UniProt Q01196); assay: RUNX1 binding intensity (PBM fluorescence), RUNX1 alone (arbitrary fluorescence units); higher = stronger binding; conditions: RUNX1 concentration 2 nM; ETS1 concentration 0 nM
Sequence of RUNX1 (Q01196 whole entry): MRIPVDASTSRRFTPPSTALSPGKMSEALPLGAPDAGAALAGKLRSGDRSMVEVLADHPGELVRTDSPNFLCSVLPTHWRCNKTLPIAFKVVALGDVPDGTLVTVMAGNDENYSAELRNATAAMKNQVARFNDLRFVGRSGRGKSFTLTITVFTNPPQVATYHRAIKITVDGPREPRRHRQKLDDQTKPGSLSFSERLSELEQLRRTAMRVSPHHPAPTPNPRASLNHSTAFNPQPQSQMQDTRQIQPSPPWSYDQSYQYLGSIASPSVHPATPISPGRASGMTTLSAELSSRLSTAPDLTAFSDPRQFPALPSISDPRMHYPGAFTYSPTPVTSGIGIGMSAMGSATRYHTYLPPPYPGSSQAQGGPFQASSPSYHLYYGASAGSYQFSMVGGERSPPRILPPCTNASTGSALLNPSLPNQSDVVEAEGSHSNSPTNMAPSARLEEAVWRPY
Method: (§1)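 Cooperative gcPBM on 36-bp genomic probes with neighbouring ETS1 and RUNX1 sites. Recombinant human RUNX1 (2 nM) was incubated alone or with ETS1 (25 nM) and detected with anti-RUNX1 antibody plus Alexa488 secondary. Values are medians over 4 replicate spots; the RUNX1+ETS1 data were normalised to the RUNX1-only data. The probes sit in constant array flanks that are not printed.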

ETS1 [3] = target: T1, ETS1; assay: ETS1 binding intensity (PBM fluorescence) in presence of RUNX1, normalised to ETS1-only experiment (arbitrary fluorescence units); higher = stronger binding; conditions: ETS1 concentration 1 nM; RUNX1 concentration 25 nM
RUNX1 [4] = target: RUNX1 (UniProt Q01196); assay: RUNX1 binding intensity (PBM fluorescence) in presence of ETS1, normalised to RUNX1-only experiment (arbitrary fluorescence units); higher = stronger binding; conditions: RUNX1 concentration 2 nM; ETS1 concentration 25 nM
Method: as §1
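For RUNX1 binding intensity (PBM fluorescence) in presence of ETS1, normalised to RUNX1-only experiment in this document: Full-length recombinant human ETS1 or RUNX1 bound to double-stranded 36-bp genomic probes on microarrays, detected by protein-specific primary antibody and Alexa488 secondary, spot fluorescence as median of four replicate spots.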
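For RUNX1 binding intensity (PBM fluorescence), RUNX1 alone in this document: Full-length recombinant human RUNX1 bound to double-stranded 36-bp genomic probes on a high-density microarray, scored as Alexa488 fluorescence per spot via anti-RUNX1 antibody, median of four replicate spots.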

Sequence	ETS1 binding intensity (ETS1 [1])	RUNX1 binding intensity (RUNX1 [2])	ETS1 binding intensity (ETS1 [3])	RUNX1 binding intensity (RUNX1 [4])
GGACCGGAAGTAGGTTTCTACCCGACCGCATTTTAC	12100	889	43900	2740
GACCTGGGTTTCCTGTCTGTACATCGCGGTTCCTAC	936	856	1260	1830
CCTGCTGCTTCCGCCCGGAGTTGTTGTGGGCTCCAG	643	806	661	1870
TTTTCTTTCCTAGGAAGTGGTTGCTGGGTTCTGAGG	785	831	721	872
GCAGAGAGGAGGGGATGTGGTTTCACAGCTTGCTCC	422	835	1720	937
CCTCTGTTCTTCACAGGAAGCCACAGGCCTCCCCTG	2840	958	3160	1050
TGGCTGTGTCCCGGAAGTGGTCATAAGCTGGGTCCC	8520	730	9830	2470
GGCAACCCAAGGAAGTATCTCTGAAACCACACAACA	540	1040	1190	1110
CCATTCACGGGCTTCCGCGGTGTCCCCACCCCCTAA	724	1080	760	1160
TAAAACACCAGGAAACTCTGTGGTGAGTGGGAGGTG	787	1060	1220	903
TTACCATCGCCCTTCCTGTGGGCTGGGAGGCCAGGT	468	754	373	1060
TTCAGGTGACTTCCGGCCGGACCGCTGAGGACGCGG	9020	684	9520	1630
GCCCCAGCGTTTCCTCTTACCCACAATGCCCCGCCC	794	1510	869	2330
GACTGGTTTCCTGGTTTTGATGTGGTTTAGAGAAAA	504	1080	630	2170
GCCCACTTCCTGCCGTAAGAGAAAACCACTAACACA	890	1970	2190	4760
TTTATCATGAATGCAGGATGTGGGCAAACTCATGAC	2860	814	5910	1140
AATCATTTCCTGCCCTAACGTTTGTGGTCTGCCTAG	728	832	1720	2760
GTGAGCCTGTAAAGGAAATTGAGGTTATGTGGCTCA	981	694	1770	864
TTCAGTCCTGGTTTCCTGTGGTTCTAGGATCTTTAT	903	828	957	1440
CCTAGAACCGGAAGAGAAAGGGGCTGCGGTGCAGCA	1680	845	6270	1420
GGCATTCACTTCCGGTCTGGGGCCTGCGGCGGCGGC	18600	793	19400	2260

Sequence	ETS1 binding intensity (ETS1 [1])	RUNX1 binding intensity (RUNX1 [2])	ETS1 binding intensity (ETS1 [3])	RUNX1 binding intensity (RUNX1 [4])
GGCTTCCTGCCCAACTACCAAGAAAAAGCCACAAAG	453	1100	962	2040
AGGGAAGCAGGAAGTGACTGCGGGAGTGGAGCCGGC	3920	677	3540	1080
GAGGGGAGGATGTCTGAGCTTTTAATTGTGGTTTCA	370	870	1050	943
ACCCACCCGGAAGTCCTCCTGGCCCACAAGCTCCGC	2360	992	2270	1630
TTAACCAGACATTTCCTGTGGTCTAAGGTGACCCCA	859	1020	1090	2710
CGTACGCGCACTTCCGGTCTTTGTGGCTTGCAGCTC	18000	853	34400	2610
GAGCACAGGAAAAGCTGGTGCCAACCACAAGTGCTT	368	815	1130	971
GCCACCTCTTCCTGTGTTGCAAACCACAGGTCCACC	805	1600	1320	5050
TCTAGTTCTGGTTTCCGGACCGCATTCGGAACTAGA	1000	786	1390	1350
AGATTTTGTCTTCCTGTTGTGGCAACATCTGTAGAA	521	1210	406	1520
TCTTCAGGCGTCTTTCCGGTGGTGGTCGTTTTTGCT	1530	905	1330	1390
GTGAATGAGGGGGAAGGAAGTGGTTTGGAAAAATAC	1890	949	2790	962
CGAACGCCGGACGTTCTGGGCACGTGACCGCCACCC	643	863	1100	938
CTCTTCCTGCCTGTCCGTGGCTGGTGTGGTTTGCGT	457	958	616	2670
ACAGATACAGCCTCAGGAAGTGGTTTTGTATCTCTG	3200	682	6160	1070
GGAGCATCCCGGAAGTCGTCACTGCGGCCGCTCCCG	6420	690	8070	1770
CACCGACCGGAAGGGCCCCAAGGATCCCCGCAGCAG	2130	831	2710	1380
AGACCCGGAAGAACTTGTCCCAGTGTTGACCACACC	505	870	1100	938
CAGTGACAGGAAGTGGTTCAGCGGTTGTTTAGGGCT	7680	892	9430	3830
TCGGAGACGGCGAAAGGAAACCGCAAGGAGGCCACC	642	4180	2820	9290
